# Results published in the supplement of paper PMC12632987.
# Over roughly 1,800 sequences, “median log2 fold change of GCK-ALFA target abundance (FLAG IP / Myc IP barcode read proportion)” has its median near 0.14; the lowest 2% begin near -0.84. This is one part of a sample in which the lowest values are shown more often than they occur.
# T1: TRAF2, Q12933
# T1 chain: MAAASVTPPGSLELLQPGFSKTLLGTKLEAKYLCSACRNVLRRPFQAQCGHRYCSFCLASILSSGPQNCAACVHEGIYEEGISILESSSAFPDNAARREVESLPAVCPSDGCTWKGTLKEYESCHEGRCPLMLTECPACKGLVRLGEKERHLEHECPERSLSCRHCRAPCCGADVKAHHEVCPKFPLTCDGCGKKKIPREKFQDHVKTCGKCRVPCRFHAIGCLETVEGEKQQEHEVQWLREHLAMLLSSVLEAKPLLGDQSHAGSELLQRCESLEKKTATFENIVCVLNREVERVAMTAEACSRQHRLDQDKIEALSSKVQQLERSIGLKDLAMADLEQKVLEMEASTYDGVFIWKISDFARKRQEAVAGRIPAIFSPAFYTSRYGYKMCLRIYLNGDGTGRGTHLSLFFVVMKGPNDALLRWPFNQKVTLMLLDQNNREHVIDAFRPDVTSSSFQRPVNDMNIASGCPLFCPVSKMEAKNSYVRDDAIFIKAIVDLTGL
# B1: traf2_out_11_155_669 (protein)
# chain: EEKQKLNNELVNELTKVSDELKEKVIKILKEAAEKHPEHKEEIEKVIESSKTLSGTSFARKAAQLFKELGLEEEAKKVEELLEEAQKKMNEIYKKYEKKL
# B2: traf2_out_17_178_1674 (protein)
# chain: DKAAKRAEISALTDELIDLTEDTGTKLLALAEAEGTLTPEELALLRAALRSSSANTLLAVAEKLAPKLKTKAEAEALLKDFKEKKKELSKKIAEAYKEYE
# B3: traf2_out_14_149_1231 (protein)
# chain: SEEAKLLAAAAELTEKIAKTLEEVLKLLKEGKLEEAKKLLKESIEELEKESKKKGVTPSQLFQLEDLLELLEKDPEAAKKFAEEALARAKENADTLKEMA
# B4: traf2_out_11_169_779 (protein)
# chain: EEAEKNRKINDFALELNDKAKEKLKEEALKLAKEAGLDEEEIKKIFEENKNKSLSAVAAALIKYFESKGKEEEAAKVLEKYEELKDEINKKSSEFIKSLE
# B5: traf2_out_1_158_912 (protein)
# chain: DTKKKLMLSSVELVVKDAVESARENGDEETAKAIEELGEKIIELVKKLAIEEGKSVEEVIEEIDKLAAEFKAKADPETAAAIERLTRRVKSALRQVEKLM
# B6: traf2_out_18_5_1953 (protein)
# chain: SREEELKEALKSAERILSKKPEIEAEAKKLGVEELYKKAVEDFTRALENGEDLAKISTKHAEELAKKIGDPEKAEDLTYEIRRYVSAEYAKEVLEEMLKA
# B7: traf2_out_20_8_2269 (protein)
# chain: MSMEEKLARAADLILDAKDLVRAVIREVLADERAPAIAAEAAAAISVSVSADDTDADILLRIRERATEALTRLAERTGDPRLEEARARVAAALDAAAAAA
# B8: traf2_out_6_156_2453 (protein)
# chain: AAEAILERTEKEIEEGIKALAAAPEERKIAEINRIAGAFYRGLQALRAAGASLEELRAAAERLLETAEKKAKEAGLDERTRNLLLASLRAVADVALAAAA
# B9: traf2_out_17_162_1558 (protein)
# chain: SEIEKRWEKLKEELKELEKRVEALEKRLERLAELTPEEIRDLLVEASEVKRRALELAEEAEKLKEKIGEEEAQKLIDEANEIAERAQRIANTLYKALEKK
# B10: traf2_out_18_167_1847 (protein)
# chain: EEEIRKRREELSDRLVELSEVKRAARLALQALETDPSKVPAALAALREKAASIPELQPLVDAAEAALAAGDREGLRATLEKLIEKAQKLMNEVLKEYEAL
# B11: traf2_out_6_156_2450 (protein)
# chain: MIEEIFEKAVKEIEELIKKLAAAPESKKIAYINKIAGTFYKALQELRESGASLEEIEEFVERLLKKAEELANEAGLDEDTKNLLLSTLSAVGEVAIANAK
# B12: traf2_out_17_162_1507 (protein)
# chain: SPLEELRRRIEEELEELRRELERLEKKMENLKSMSKEELSDLLVEASEAKARALRLAELVREHREELGEEEAERLIREAEEIAERLQRIANEAYKELLKK
# B13: traf2_out_3_89_2301 (protein)
# chain: AAAEAAKIEAARARAERYARGFRKSARFVAKQMIADGMSLDTLRGVLEAARNALVEVFREELKEQGLSEETIEELVKELTEELEKIVEEILEEAEKKRAE
# B14: traf2_out_13_95_1141 (protein)
# chain: SAEVAAKINAIADRLLAEKDAILDELEAQLKAAGLLTPELRAALEAAKRSSISTAIHRLRELAERYPEARAALEAAIARLEALRREAGREVAEILKEEKE
# B15: traf2_out_20_3_2084 (protein)
# chain: KELEEEYKKHLEKAEKLLKEAAKLADPETAKKLEELIKRLKKSEELPYSDRLVVLSEVRREVLLLAQEAKAAGNEELAKILEEAAEEINRAMNLLMKMIE
# B16: traf2_out_3_77_2274 (protein)
# chain: SMKKEEIREKLDEATTLAIASLAVNAINNPEKAEEFREMARIVHRARAIAKEKGKEEELLPLIEEAKEAADKLNEGDESALEKLKEIVKKIGELAEKWEK
# B17: traf2_out_17_60_1763 (protein)
# chain: GPEEEKEELKREARRAIEEARRLVEEVRAKLAAGTLTASEAMDWLVELTEKRRELERLLEEAEKKGEEMEELKRELERAIEEVRRTMNEVGKHLLELLEA
# B18: traf2_out_20_3_2204 (protein)
# chain: SELEEELEKRLDAAEKLLKEAQKLADPETAKTLDALIARLKASRELSYDDRLVTLSAIRAEVLALAQAAKAAGNAELAAVLEAAADELQKAMNLVYKIIE
# B19: traf2_out_17_162_1540 (protein)
# chain: SETEEELRRLREELEELEEELRRLEEISKNLETLSKEELTDLLVEASELRRRALELAERLRRLEEETGSEEARRLRERAEEIAERLQRIANEIYKELEKK
# B20: traf2_out_13_95_1086 (protein)
# chain: SKEVNEKIMEIADEMMEQILATLDALAKQVAGDPELAAAVAEARRLAETRGVNEAIHKLRELAKANPEHAELLNAAIAEIEAIKKEASKKISELLKEEEE
# B21: traf2_out_6_3_2525 (protein)
# chain: SSESLRKDARKVLENMGITTAEQLLTLVTAEVNAVKKVASRPDFDRADVAGLRSVLALTRAMVEVAYEELPSVTEADKAEALALIADAEALVEAKAKELE
# B22: traf2_out_3_89_2280 (protein)
# chain: SMEEEEKIKEARENIETWIRGLRKSTRRVAEEMRKEGASLETIKGLIDSSATALLEAFKISLKDKGFDEETIEELVEEAKEELEKIREELKEEAEKAYEE
# B23: traf2_out_13_95_1106 (protein)
# chain: SAETAEKIMEIADEMLDKVEELLEKLLEIAKKKGKLEEEIQEALHLARYRSINEAIHLLKELAKKYPEFKEELEETIEKIEELIREAGRKVAEILKEEKE
# B24: traf2_out_13_95_1104 (protein)
# chain: SAETAEKIMKIADEMLDKVEKILEELLKIAKEKGKLEEEIKEALHLARYQSINEAIHKLKELAKKYPEFKEELEAAIKEIEALKKEAGRKVAEILKEEKK
# B25: traf2_out_13_95_1091 (protein)
# chain: SKEVAEKINKIADEMLDKSLALLEKLLKIAEEKGKAVEEIKEAIDLAEYRSINEAIHKLEELAKKYPEFKEELEATIKEIRAIKREAGRKVAEILKEEKE
# B26: traf2_out_20_38_2033 (protein)
# chain: SEEEEEKRRLEEAIEVANEAYDKYSARVAAWKAAGKTVEEIAEEAKEEVRRLLTEAGLEEEAEILIEDIDRALSSPEAERLIVRILARAEALVYQKKVNE
# B27: traf2_out_11_104_646 (protein)
# chain: LTREQAREFNDFAMEANDKAKELLQEVADFLESRGHEEEAAKVRAELAHPGSGVSTFKNLLEELLPKLDEESRAVAEKAIKELEELQKKVSDKLNELEKK
# B28: traf2_out_20_3_2054 (protein)
# chain: EELLKELEEEEKKLRELIEEIEKLVDPETAEELREALERVEKARKEGLEEYLVALSELRRLLLRLAEEARAAGKEEVAALLEEAAEAAQRAMNIVMKIIE
# B29: traf2_out_18_117_1796 (protein)
# chain: SELEKLQEEFEKTLKEFEEELEEAQRVATKLIEKYPKQLPEEAMDAIVEFGEVKRRVQQLVQEAKAHPNDVEKQKKLVEELKKLLEEMKEIKKKLEEILK
# Target: T1, TRAF2, Q12933
# Experiment: median log2 fold change of GCK-ALFA target abundance (FLAG IP / Myc IP barcode read proportion) (log2 ratio); each designed protein is fused to an ALFA-tag nanobody in HEK293 cells to bring the named protein to FLAG-tagged glucokinase (GCK); Myc marks an untargeted standard; higher = target protein stabilised (more abundant)
# Conditions: target protein: 3xFLAG-MCP-GCK-ALFA reporter; HEK293 landing pad (RPLP)
# Method: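 LABEL-seq trans screen in HEK293 landing-pad cells. Each de novo designed 100-aa effector handle, binding the indicated effector (E3 ligase, DUB or autophagy protein), is fused to a constant NbALFA target handle and induced with 2 ug/mL doxycycline. A FLAG-MCP-GCK-ALFA target and a Myc-MCP standard reporter were transfected, and after 48 h circRNA barcodes were recovered by anti-FLAG and anti-Myc IP and sequenced. The value is the median across barcodes (at least 3 per design) of log2(FLAG/Myc read-proportion ratio), with the two transfection replicates pooled. Negative values mean degradation and positive values mean stabilisation of the target.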
row,Binder,median log2 fold change
1,B1,0.305
2,B2,0.0887
3,B3,0.24
4,B4,0.368
5,B5,0.0872
6,B6,-0.0294
7,B7,0.0236
8,B8,-0.00113
9,B9,0.297
10,B10,0.224
11,B11,0.00905
12,B12,0.373
13,B13,-0.974
14,B14,-0.98
15,B15,0.118
16,B16,0.354
17,B17,-0.0301
18,B18,-0.756
19,B19,0.402
20,B20,-0.0311
21,B21,-0.025
22,B22,0.0329
23,B23,-0.553
24,B24,-0.841
25,B25,-0.417
26,B26,-0.971
27,B27,0.185
28,B28,0.588
29,B29,0.186
